Screening data from PubChem.
DRD3 antagonist = antagonists of human D3 dopamine receptor; P35462; D3R cells, DiscoveRx beta-arrestin luminescence, antagonist mode; active compounds read low; max response, negative = inhibition, %; 360,000 compounds, 2.5% hits; AID 652054; in the data active = max response below about -50%; inconclusive = no clear call, values can overlap the other calls
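Cells plated overnight at 1500 cells/well, then exposed to library compounds with dopamine controls for 90 minutes at 37 degrees C. DiscoveRx reagent added for 30–60 minutes at room temperature; luminescence read, quantitative HTS format.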
D1 PAM = human D1 dopamine receptor positive modulation | P21728 | HEK293 TREx D1 cells, calcium flux, dopamine EC20 potentiation | potentiation, % at 10 µM | 360,000 compounds, 0.036% hits | AID 504651; in the data active = potentiation above about 30%
Target sequence (P21728 whole entry, looked up): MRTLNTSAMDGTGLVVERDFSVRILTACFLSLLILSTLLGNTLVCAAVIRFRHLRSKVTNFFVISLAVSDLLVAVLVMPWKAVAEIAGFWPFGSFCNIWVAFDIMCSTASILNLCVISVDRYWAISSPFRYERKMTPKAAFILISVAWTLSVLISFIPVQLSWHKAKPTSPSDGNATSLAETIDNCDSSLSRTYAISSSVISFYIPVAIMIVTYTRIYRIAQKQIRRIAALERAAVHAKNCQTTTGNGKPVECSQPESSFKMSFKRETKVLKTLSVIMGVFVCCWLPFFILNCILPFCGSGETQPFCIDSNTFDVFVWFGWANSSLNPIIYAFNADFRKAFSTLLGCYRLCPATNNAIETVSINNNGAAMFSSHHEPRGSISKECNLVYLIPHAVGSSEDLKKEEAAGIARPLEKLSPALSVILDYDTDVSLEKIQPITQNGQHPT
DRD3 agonist = D3 dopamine receptor (human) agonism; max activation, %; 410,000 compounds, 0.58% hits; P35462; D3R DiscoveRx beta-arrestin cells, luminescence, 90 min; in the data active = max activation above about 30%
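Agonist-mode cell screen: cells plated at 1500/well and incubated overnight at 37 °C, then exposed to library compounds for 90 min at 37 °C. Detection reagent was added for 30–60 min at room temperature, and luminescence was read.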
D1 antagonist = blocks dopamine activation of the human D1 receptor. AID 504652. P21728. HEK293 TREx D1 cells, calcium flux, dopamine EC80; active compounds read low. activity change, negative = inhibition, % at 10 µM. 360,000 compounds, 3.2% hits; in the data active = activity change below about -30%
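Tetracycline-induced HEK293 T-REx cells with force-coupled D1 receptor were loaded with a no-wash calcium dye. Compound was added after a 10 s baseline and read kinetically for 180 s; EC80 dopamine was then added and calcium flux followed another 180 s.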
D1 agonist = agonists of human D1 dopamine receptor; HEK293 T-REx D1 cells, calcium flux, agonist mode; activation, % at 2 µM; 360,000 compounds, 1% hits; in the data active = activation above about 30%
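Inducible HEK293 T-REx D1 cells, force-coupled to calcium signalling, were plated at 4000 cells/well with tetracycline and held overnight at 30 C. After no-wash calcium dye loading, compound-evoked calcium rise over 180 s flagged agonists.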
Of the large screens only hits and unclear results are named; the others gave an inactive call; ! = a repeat was not active. An excerpt weighted towards active compounds, which were near 6% of everything screened.

COc1ccc2ccccc2c1-c1sc(Nc2ccccc2)n[n+]1-c1ccc(F)cc1	DRD3 antagonist -80, D1 antagonist -40, D1 agonist 37
Cc1cc(C)c(OCCN2CCCC2)c(Cl)c1	D1 antagonist -59
Cc1cc2c(c(=O)o1)C(Cc1ccccc1)C(C#N)=C(N)O2 (centres undefined)	D1 antagonist -56
Cc1ccc(OCC(=O)NC(C)c2ccc(Cl)c(Cl)c2)c([N+](=O)[O-])n1 (centres undefined)	D1 antagonist -36
CC(C)c1cc(C(N)=O)c(NC(=O)C2CCC2)s1	DRD3 agonist 37
N#C/C(=N\Nc1ccc(Cl)cc1)C(=O)c1ccsc1	none
Cc1cc(S(=O)(=O)C(CNC(=O)c2ccc(OC(C)C)cc2)c2cccs2)ccc1F (centres undefined)	D1 antagonist -74 (no result: DRD3 antagonist)
CCOC(=O)c1cc2c(=O)n3ccccc3nc2n(CCCOC)c1=NC(=O)c1c(-c2ccccc2Cl)noc1C	none (no result: DRD3 antagonist)
C[N+](C)(CCCCCC[N+](C)(C)C1c2ccccc2-c2ccccc21)C1c2ccccc2-c2ccccc21	none (no result: DRD3 antagonist, D1 PAM, D1 antagonist, D1 agonist)
O=C1COc2ccc(C(=O)COC(=O)c3ccccc3F)cc2N1	DRD3 antagonist -51 (no result: D1 PAM, D1 antagonist, D1 agonist)
Cc1ccc(C)c(Cn2c(=O)n(Cc3ccccc3)c(=O)c3c(C)c(C)sc32)c1	none (no result: DRD3 antagonist)
COc1ccc(C(C(=O)NC2CCCCC2)N(Cc2cccnc2)C(=O)c2snc(C(N)=O)c2N)cc1 (centres undefined)	D1 antagonist -33.7
OCCOCCOCCO	none (no result: DRD3 antagonist, D1 PAM, D1 antagonist, D1 agonist)
C(=C\c1ccccc1)/CN1CCN(C(c2cc3ccccc3o2)c2nnnn2C2CCCCC2)CC1 (centres undefined)	DRD3 antagonist -76 (no result: D1 PAM, D1 antagonist, D1 agonist)
O=C(Nc1nc2n(n1)C(c1ccc(Cl)cc1)CC(c1ccc(Cl)cc1)N2)c1ccco1 (centres undefined)	DRD3 antagonist -53
CCN(CC)S(=O)(=O)c1ccc2c(c1)N(CC(=O)Nc1cccc(C)c1C)C(=O)C1CCCN21 (centres undefined)	none (no result: DRD3 antagonist)
Cc1cc(-c2cccs2)c2c(n1)sc1c(=O)[nH]c(=O)[nH]c12	DRD3 antagonist -84
CC(=O)NS(=O)(=O)c1ccc(Nc2ccc([N+](=O)[O-])c3nonc23)cc1	DRD3 antagonist -54.1
COc1ccc(CNC(=O)CSc2ncc3c(n2)-c2cc(Cl)ccc2N(C)S3(=O)=O)cc1	none (no result: DRD3 antagonist)
O=C(Nc1ccc(F)cc1)c1cc(S(=O)(=O)N2CCOCC2)cs1	D1 antagonist -60.7
COc1ccc(C(CC(=O)O)NC(=O)Cc2ccccc2)cc1OC (centres undefined)	none
CCOCCCNC(=O)C1CCN(Cc2cccc(OCc3ccccc3)c2)CC1	D1 antagonist -30.6
Cc1ccc(C)c(N2C(=O)N(Cc3cc(=O)n4ccccc4n3)c3ccccc3S2(=O)=O)c1	none (no result: DRD3 antagonist)
CC1CCN(S(=O)(=O)c2ccc3c(c2)oc(=O)n3CC(=O)N2CCc3ccccc3C2)CC1	DRD3 antagonist inconclusive, D1 antagonist -65 (no result: D1 PAM)
O=C(COc1ccccc1)Nc1ccc(NC(=O)c2ccco2)cc1	D1 antagonist -73
CCc1ccc(/C=N/n2c(COc3ccccc3)n[nH]c2=S)cc1	D1 agonist 60.7
O=C(CSc1nnc2[nH]c(=O)cc(-c3ccccc3)n12)Nc1cc(C(F)(F)F)ccc1Cl	none (no result: DRD3 antagonist, D1 antagonist)
Clc1ccc(Cl)c(-c2ccc(/C=N/c3ncn[nH]3)o2)c1	DRD3 agonist 32
COCCNC(=O)C1CCCN(C(=O)Cc2cccc3ccccc23)CC1 (centres undefined)	DRD3 antagonist -102 (no result: D1 PAM, D1 antagonist, D1 agonist)
CCn1c(SC)nc2c([nH]c3ccccc32)c1=O	none (no result: DRD3 antagonist)
C=C[C@@]1(C)CC(=O)[C@]2(O)[C@@]3(C)[C@@H](O)CCC(C)(C)[C@@H]3[C@H](OC(C)=O)[C@H](O)[C@@]2(C)O1	none (no result: D1 PAM, D1 antagonist, D1 agonist)
O=C(Cn1c(=O)n(Cc2nc(-c3ccccc3)no2)c(=O)c2ccccc21)Nc1cccc(C(F)(F)F)c1	none (no result: DRD3 antagonist)
Cc1ccc(-c2c(C(=O)N/N=C/c3cccc(Cl)c3)nnn2-c2nonc2N)cc1	none
Cc1cc(C)cc(N2C(=O)CSC23C(=O)N(Cc2c(F)cccc2Cl)c2ccccc23)c1 (centres undefined)	none (no result: DRD3 antagonist)
Cc1cccc(N2CCN(C(=O)Cc3c(C(=O)O)c(C)cn3C)CC2)c1C	none (no result: DRD3 antagonist)
CCN(CC(=O)Nc1ccc(C(=O)Nc2ccc(OC)cc2)cc1)Cc1nc2ccccc2c(=O)[nH]1	D1 antagonist -44
CCc1ccc(NC(=O)C2CCCN(S(=O)(=O)c3ccc4c(c3)CCCN4C(C)=O)C2)cc1 (centres undefined)	D1 antagonist -32!
Cc1nn(C)c(Oc2cccc(Cl)c2)c1C#N	none
O=C(Nc1nnc(S(=O)(=O)N2CCCc3ccccc32)s1)c1ccccc1	D1 antagonist -33 (no result: DRD3 antagonist)
CSc1nc(N)c2c3c(sc2n1)CN(C)CC3	DRD3 antagonist -52
CC(C)[C@@H](C)/C=C/[C@@H](C)[C@H]1CC[C@H]2/C(=C/C=C3\C[C@@H](O)CC[C@@H]3C)CCC[C@]12C	none (no result: DRD3 antagonist, D1 PAM, D1 antagonist, D1 agonist)
COc1ccc(NC(=O)c2nc(C)c(C3(C)CC(c4ccccc4)=NO3)s2)cc1 (centres undefined)	none
CCc1ccc(NC(=O)c2ccc(F)c(S(=O)(=O)NCCc3ccc(OC)c(OC)c3)c2)cc1	none (no result: DRD3 antagonist)
COc1ccc(C)cc1-n1nnnc1SCC1CCCCO1 (centres undefined)	D1 antagonist -35.9
COc1ccc(-c2ccc(-c3nc4ccc(C)cn4c3NC3CCCCC3)cc2OC)cc1	DRD3 agonist 55!
COc1cc(C(=O)NCc2ccc3c(c2)CCN3C(=O)c2ccc(Cl)cc2)cc(OC)c1OC	none (no result: DRD3 antagonist)
Cn1c(=O)c2c(nc(NCc3ccccc3)n2Cc2ccccc2Cl)n(C)c1=O	D1 antagonist -30.3 (no result: DRD3 antagonist)
COc1cc(CNCCN2CCOCC2)ccc1OCc1ccc(Cl)cc1Cl	DRD3 antagonist -64
CCN(CC)c1ccc2cc(-c3nnc(-c4cccc(Cl)c4)o3)c(=O)oc2c1	D1 PAM 38.5, D1 agonist 415.5 (no result: DRD3 antagonist)
COc1ccccc1S(=O)(=O)Cc1ccc(C(=O)NCc2ccc(Cl)cc2)o1	none (no result: DRD3 antagonist)
Cc1cc(C(=O)OCC(=O)NCc2cccs2)c2ccccc2n1	D1 antagonist -31
CN(C)CCN(C(=O)c1ccc(S(=O)(=O)N2CCc3ccccc32)cc1)c1nc2ccc(F)cc2s1	D1 antagonist -36
CCOc1ccc(NC(=O)c2cnc3sc(N4CCOCC4)nn3c2=O)cc1	none (no result: DRD3 antagonist)
CC1CC(C)CN(C(=O)COC(=O)c2cncc(Br)c2)C1 (centres undefined)	none (no result: D1 PAM, D1 antagonist, D1 agonist)
c1ccc(COc2ccc(OCCN3CCCCC3)cc2)cc1	D1 antagonist -31, D1 agonist 43
COc1ccc(C(=O)NCC(c2ccco2)N(C)C)cc1S(=O)(=O)NCc1ccc(Cl)cc1 (centres undefined)	DRD3 antagonist -97
O=C(Nc1cc(F)ccc1F)C1CCN(c2nc3ccccc3n3cccc23)CC1	none (no result: DRD3 antagonist)
Cc1ccc(Oc2nc3c(c(=O)n(Cc4ccccc4Cl)c(=O)n3C)n2C)cc1C	none (no result: DRD3 antagonist)
O=C(CCc1nnc2ccc(NCc3ccccc3)nn12)NCC1CCN(C2CCCC2)C1 (centres undefined)	D1 antagonist -84
COc1cc2[nH]c(C(=O)N3CCc4ccccc4C3)cc2c(OC)c1OC	none
